target: ALDH9A1; test: pooled miR-30 sensor sort-seq; sequence = guide strand; details: shRNA

Going from TTATCCTAGTCTCTTTTCCTGT to TTTCTTGATTAGTATCTACAAG, the sensor-assay potency score (higher = more potent) falls from -0.816 to -1.25.

Going from TAATACTCCAGGCACTGCCAGG to TAATATTCGATTGTCACACGGC, the sensor-assay potency score (higher = more potent) rises from -1.24 to 0.406.

target: ALG10B; test: as above; details: shRNA

First: TTGCATAGCAACTCAGTTCACA
Second: TTCATGACTACTCCGATCGCCA
The sensor-assay potency score (higher = more potent) of the first is higher: -0.443 for the first, -0.64 for the second.

First: TATTTCAGAATTGCATATCTTT
Second: TAAAGTGTTGGAAATACTGCTA
The sensor-assay potency score (higher = more potent) of the first is lower: -0.42 for the first, -0.0567 for the second.

First: TAATTTTGCTAGGAGACAGGAG
Second: TTTTGTGCAATGACATTCCCTG
The sensor-assay potency score (higher = more potent) of the first is lower: -0.56 for the first, 0.314 for the second.

Going from TTTCTGAGGAACTATAACAATG to ACTATAACAATGAACAAGCATA, the sensor-assay potency score (higher = more potent) rises from -1.85 to -1.35.

target: ALG3; test: as above; details: shRNA

First: TAGAACTGGTAGTGGAGGGAGC
Second: TGGGTCATTGAAGAGCCGCAGC
The sensor-assay potency score (higher = more potent) of the first is higher: -0.534 for the first, -1.28 for the second.

First: ATGTACACGAAACCAGCTGGGT
Second: ATAGTCATAGGTACCATTGATG
The sensor-assay potency score (higher = more potent) of the first is lower: -1.42 for the first, -0.727 for the second.

Going from TAGGTACCATTGATGACGCCTT to TATGTGTTCCAGGAGAGCTCGA, the sensor-assay potency score (higher = more potent) falls from -0.738 to -0.768.

First: AAGAGCAGCACATTCATCTTCA
Second: ATAGATCAAGAAGACAAGCAGC
The sensor-assay potency score (higher = more potent) of the first is higher: 0.161 for the first, -0.15 for the second.

Going from TTGATGACGCCTTCTACCTCGG to TATAGTCATAGGTACCATTGAT, the sensor-assay potency score (higher = more potent) falls from -0.378 to -0.777.

Going from TGAGGGTAGACTCAGGTCCTGA to TAAAGATGTACACGAAACCAGC, the sensor-assay potency score (higher = more potent) rises from -1.65 to -1.12.

target: ALOX12B; test: as above; details: shRNA

Compared with TTGCCAGGGAAAATTTTCCTAA, TAGAAGTCCTGCTTGGCTCTGA is higher in sensor-assay potency score (higher = more potent): -0.741 for the first, 0.53 for the second.

First: TACTGGTACCCAAAGAAGGTGT
Second: TAGCCATTCCACTCAGGCCGGT
The sensor-assay potency score (higher = more potent) of the first is higher: -0.741 for the first, -1.01 for the second.

Compared with TTGGCTAGCAGCCAGTCCCACT, TGTAGAACTCCGCATAGCGTAC is higher in sensor-assay potency score (higher = more potent): -1.48 for the first, -1.11 for the second.

First: AATGCTGTTGATCTGGACGGTG
Second: TCATCTGCTGTTGTCTTTCCTG
The sensor-assay potency score (higher = more potent) of the first is higher: -0.387 for the first, -0.399 for the second.

First: TAATAGGTGATGATCTCCGTCA
Second: TCTGCTGTTGTCTTTCCTGTGG
The sensor-assay potency score (higher = more potent) of the first is lower: -0.427 for the first, -0.381 for the second.

Compared with TATAGTGACATATCGGATCAGC, TACTTCTCCAGTGCATTCCACA is lower in sensor-assay potency score (higher = more potent): -0.0361 for the first, -0.953 for the second.

Going from TTGCAGTCCAACAGGCCGCGGA to TCTGATCTCCTCTTTTCTGTGC, the sensor-assay potency score (higher = more potent) rises from -0.697 to 0.286.

Compared with TGATCTGGACGGTGTATCGGGT, TTAAAGTTGATGAGAATTGGGA is higher in sensor-assay potency score (higher = more potent): -0.615 for the first, -0.16 for the second.

— the OligoGym collection
